Assay results taken from ChEMBL document CHEMBL3988442, “University of Dundee, Small-Polar-MMV Screening Library” (2021).

Legend:
Format in all cases: functional
Set-up in all cases: scale not given: direction of the effect not stated beside the values
Conditions in all cases: 30 µM
[1] = molecular target: T1, Aspartate--tRNA(Asp/Asn) ligase (Mycobacterium tuberculosis (strain ATCC 25618 / H37Rv)) (UniProt P9WFW3); assay: Assay for Asp RNA synthetase-1 from Mycobacterium tuberculosis; also: in the data most compounds retested in dose-response had high values
T1 sequence (whole entry): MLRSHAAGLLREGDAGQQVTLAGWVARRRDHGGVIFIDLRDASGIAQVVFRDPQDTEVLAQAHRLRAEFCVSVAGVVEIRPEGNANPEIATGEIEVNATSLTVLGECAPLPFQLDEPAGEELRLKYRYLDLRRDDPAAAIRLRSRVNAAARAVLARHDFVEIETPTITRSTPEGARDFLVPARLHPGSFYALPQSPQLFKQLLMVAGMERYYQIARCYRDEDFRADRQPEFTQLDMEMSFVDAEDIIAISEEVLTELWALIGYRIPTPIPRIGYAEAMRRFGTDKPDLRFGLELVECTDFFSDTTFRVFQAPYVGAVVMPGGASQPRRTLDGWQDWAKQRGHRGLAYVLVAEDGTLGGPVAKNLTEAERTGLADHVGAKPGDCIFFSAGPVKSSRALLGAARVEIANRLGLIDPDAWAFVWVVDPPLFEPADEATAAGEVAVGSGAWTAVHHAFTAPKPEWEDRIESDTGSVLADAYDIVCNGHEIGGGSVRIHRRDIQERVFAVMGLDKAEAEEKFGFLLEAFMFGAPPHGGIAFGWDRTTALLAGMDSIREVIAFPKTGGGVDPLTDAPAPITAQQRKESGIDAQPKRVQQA

[2] = molecular target: Shiga toxin 2 (Escherichia coli O157:H7) (UniProt P09385+P09386); assay: E. coli 0.157:H7 Shiga Toxin SOP - stx2 screening assay
[3] = molecular target: AMP-activated protein kinase, AMPK (Homo sapiens) (UniProt P54646+O43741+P54619+Q9UGJ0+Q9Y478+Q13131+Q9UGI9); assay: AMP-dependent Kinase enzyme assay. An in vitro enzyme assay that detects ADP turnover that is directly proportional to AMPK activity. This uses naive AMPK that is activated during the assay with MK-8722

## O=S(=O)(N1CCCCC1)N1CCc2nc(C3CCNCC3)ncc2C1
[1]
  Percent Effect: -1.74%
[2]
  Percent Effect: 13.4%

## Cc1cc(NCCc2c[nH]cn2)nc(-c2cccnc2)n1
[3]
  Percent Effect: 1.96%

## Cc1cc(C(=O)NCC(=O)N2CCOCC2)nn1C(C)(C)C
[3]
  Percent Effect: 8.45%

## Cc1cccc(C(=O)N2C[C@@H](OCc3cccnc3)[C@H]3OCCC[C@@H]32)n1
[1]
  Percent Effect: -2%
[2]
  Percent Effect: -30.7%

## COc1ccc2ncn(Cc3ncc[nH]3)c(=O)c2c1
[3]
  Percent Effect: -1.95%

## Cc1ccc2c(n1)N(CCn1cccn1)CCN(C(=O)NC1CC1)C2
[1]
  Percent Effect: 0.917%
[2]
  Percent Effect: 6.77%

## CN(CC(=O)N1CCCN(Cc2cscn2)CC1)c1cnccn1
[1]
  Percent Effect: -1.02%
[2]
  Percent Effect: -25.9%

## CCc1n[nH]c(C2CN(C(=O)c3cnc(C)s3)CCO2)n1 (stereo not drawn)
[1]
  Percent Effect: -6%
[2]
  Percent Effect: -8.48%

## CCCNC(=O)CCC(=O)Nc1ccc(-n2cncn2)c(F)c1
[1]
  Percent Effect: -1.12%
[2]
  Percent Effect: 5.57%

## O=C(N[C@H]1COC[C@@H]1N1CCCC1)c1csc(Cc2ccccc2)n1
[3]
  Percent Effect: 4.04%

## COCCN1CC[C@H](O)[C@@H]1Cc1ccccc1
[1]
  Percent Effect: -4.18%
[2]
  Percent Effect: -34.6%

## Cn1cc(C2=CCN(CCC(=O)NCc3ccc(Cl)cc3)CC2)cn1
[3]
  Percent Effect: 6.44%

## CC(NC(=O)c1cc(Br)c2c(c1)OCCO2)C(N)=O (stereo not drawn)
[1]
  Percent Effect: -2.13%
[2]
  Percent Effect: -4.92%

## Cc1nc(NCc2ccc(C)o2)cc(C(=O)N2CCOCC2)n1
[1]
  Percent Effect: 12.5%
[2]
  Percent Effect: -16.9%

## CC(C)[C@@H]1CN(C(=O)C2(c3ccccc3)CCN(C)CC2)C[C@H]1C(=O)O
[3]
  Percent Effect: 3.48%

## COc1ccc(S(N)(=O)=O)cc1C(=O)N(C)Cc1cc(C)on1
[1]
  Percent Effect: -2.1%
[2]
  Percent Effect: -47%

## Cc1ccc(CN2CCOC3(CCCN(C(=O)c4ccco4)C3)C2)s1 (stereo not drawn)
[1]
  Percent Effect: 4.58%
[2]
  Percent Effect: -29.2%

## CN(Cc1ccsc1)C(=O)Nc1ccc(S(=O)(=O)N(C)C)cc1
[1]
  Percent Effect: 0.428%
[2]
  Percent Effect: -3.75%

## CC(C)c1nc(CN2CCN(C(C)c3nc(C4CC4)no3)CC2)no1 (stereo not drawn)
[1]
  Percent Effect: -2.84%
[2]
  Percent Effect: 5.21%

## O=C(C1CCOCC1)N1C[C@@H]2[C@@H](C1)OCC(=O)N2Cc1ccncc1
[1]
  Percent Effect: -2.99%
[2]
  Percent Effect: -3.94%

## Cc1cccc(CC(=O)N2CCCC(N(C)CCCN(C)C)C2)c1 (stereo not drawn)
[3]
  Percent Effect: 6.04%

## CSc1nccc(N2CCC3(CCCN(CC4CC4)C3)C2)n1 (stereo not drawn)
[3]
  Percent Effect: 2.58%

## CCCS(=O)(=O)N1CCN(c2ccnc(N3CCCC3)n2)CC1
[1]
  Percent Effect: 2.06%
[2]
  Percent Effect: -50.6%

## Cc1nc(C)c(CC(=O)Nc2ncc(C)s2)c(=O)[nH]1
[1]
  Percent Effect: -3.61%
[2]
  Percent Effect: 30.1%

## Cc1cccnc1NC(=O)CSc1ccc2c(c1)OCCO2
[1]
  Percent Effect: 0.668%
[2]
  Percent Effect: -4.11%

## CCN1CCN(c2ccc(CNC(=O)c3c(C)noc3C)cn2)CC1
[1]
  Percent Effect: -3.84%
[2]
  Percent Effect: -40.9%

## CC(C)c1nc(C(=O)NCCn2ccnc2)nn1-c1cccc(F)c1
[1]
  Percent Effect: -3.06%
[2]
  Percent Effect: 32.1%

## OCCOCCN1CCCC1c1nc2cc(F)ccc2[nH]1 (stereo not drawn)
[1]
  Percent Effect: -5.15%
[2]
  Percent Effect: -4.14%
